This note sets out measurements from PubChem BioAssay (NCATS).

Records with an inconclusive call do not appear. Active and inactive are the calls of the source. Calls follow the shape of the dose curve; as a rule, active = well fitted activation curve with a large enough effect; inconclusive = small, poorly fitted or top-dose-only effect; inactive = no such curve, though single readings can be large or run the other way.
Potency is read from the fitted curve at half-maximal effect.

The assay in a line: Validation screen for small molecules that induce genotoxicity in human embryonic kidney (HEK293T) cells expressing luciferase-tagged ELG1 (AID 493106). As to activity change, positive = ELG1 induction: 0% is about no effect. The conditions noted are these: luminescence; series mostly up to 46.1 µM; activity change, positive = ELG1 induction: at the top concentration. The text has this: NIH Molecular Libraries Probe Production Network [MLPCN]
NIH Chemical Genomics Center [NCGC]
Assay Provider: Kyungjae Myung, NHGRI, NIH
Keywords: MLPCN, qHTS, NCGC, genotoxicity, cancer
Cancer cells divide rapidly compared to normal cells in the body. During cell division, cancer cells need to duplicate their genome by DNA replication. The failure of genome duplication leads to cancer cells' death. Therefore, inhibitors of DNA replication could specifically kill cancer cells. Based on this concept, many chemotherapeutic agents were developed and have been used to treat cancer patients. However, there are a limited number of agents available in the clinical setting, and some of those that do exist have low efficacy and severe side effects. Therefore, if we can find the compounds that effectively block DNA replication either by directly damaging DNA or by inhibiting other cellular mechanisms, the options for cancer treatment will be broadened. With this in mind, we developed a quantitative high-throughput ELG1-luciferase reporter gene assay. Since the level of human ELG1 protein is enhanced in response to genetic stresses, increases in luciferase activity can be used to identify compounds that cause genetic stress.
For genotoxicity screening, 2,000 cells in 5 uL/well were dispensed into white, solid-bottom 1536-well plates using a solenoid-based dispenser. Following transfer of 23 nL compound or DMSO vehicle by a pin tool, the plates were incubated 16 hr at 37 °C and 5% CO2. 5 ul ONE-Glo (Promega) was then added to each plate and following a 30 min incubation at room temperature, luciferase activity was quantified on a ViewLux CCD-based plate reader.
With `Cc1c(OCC(F)(F)F)ccnc1CS(=O)c1nc2ccccc2[nH]1` (configuration not stated), the “activity change, positive = ELG1 induction” value (“activity change” below) was 8.91% (inactive). With `O=C(CCc1ccc(O)cc1)c1c(O)cc(O)cc1O`, the “activity change” value was 7.22% (inactive). Regarding `O=c1c(O)c(-c2ccc(O)cc2O)oc2cc(O)cc(O)c12`, the “activity change” value was -3.28% (inactive).

Turning to `O=C(c1ccccc1)c1ccc2n1CCC2C(=O)O` (configuration not stated), the “activity change” value was 0.241% (inactive). The same measure, in the same setting: as for `CC1(C)C(=O)N(CCN2CCC(C(=O)c3ccc(F)cc3)CC2)c2ccccc21`, the figure is -20.7% (inactive); as for `O=C1NC(=O)C(c2ccccc2[N+](=O)[O-])=C1Nc1ccc(O)c(Cl)c1`, 11.7% (inactive). In the case of `Oc1ccc2ccccc2c1SSc1c(O)ccc2ccccc12`, the “activity change” value was -8.52% (inactive).

As to `CNC[C@H](O)c1ccc(O)c(O)c1`, the “activity change” value was 4.09% (inactive).

Turning to `CC1(C)NC(=O)N(c2ccc([N+](=O)[O-])c(C(F)(F)F)c2)C1=O`, the “activity change” value is -13.2% (inactive).

Consider `CCN(CC)C(=S)SSC(=S)N(CC)CC`, for which the Potency is 18.3 µM (active). On to `CC(C)c1ccc2c(c1)c(SC(C)(C)C)c(CC(C)(C)C(=O)O)n2Cc1ccc(Cl)cc1`, for which the “activity change” value is -21.8% (inactive). Turning to `O=C1c2ccccc2-c2n[nH]c3cccc1c23`, the “activity change” value is -0.331% (inactive). Same read-out and setting: as for `NC(=NCc1ccccc1)NC(=O)c1nc(Cl)c(N)nc1N`, the figure is 1.78% (inactive); as for `O=C1c2c(O)cc(O)cc2OC(c2ccc(O)c(O)c2)C1O` (configuration not stated), -2.32% (inactive). The same measure, in the same setting: as for `Oc1ccc(-c2nc(-c3ccc(F)cc3)c(-c3ccncc3)[nH]2)cc1`, the figure is -0.782% (inactive).

Take `COc1ccc2cc([C@H](C)C(=O)O)ccc2c1`: the “activity change” value is -0.632% (inactive). The same measure, in the same setting: next, `C[C@@H](N)C1CCC(C(=O)Nc2ccncc2)CC1` (some centres not stated): -9.87% (inactive); `Cc1cc(O)c2c(c1)C(=O)c1cc(O)cc(O)c1C2=O`: -4.94% (inactive); `COc1cc2nc(N3CCN(C(=O)C4CCCO4)CC3)nc(N)c2cc1OC` (configuration not stated): 2.62% (inactive). Same read-out and setting: as for `CN(C)CCCC1(c2ccc(F)cc2)OCc2cc(C#N)ccc21` (configuration not stated), the figure is 1.35% (inactive). Same read-out and setting: as for `CC(=O)O[C@H]1C(=O)[C@@]2(C)C([C@H](OC(=O)c3ccccc3)[C@]3(O)C[C@H](OC(=O)[C@H](O)[C@@H](NC(=O)c4ccccc4)c4ccccc4)C(C)=C1C3(C)C)[C@]1(OC(C)=O)CO[C@@H]1C[C@@H]2O` (some centres not stated), the figure is -11.1% (inactive); as for `OC(CN1CCN(c2cccc(Cl)c2)CC1)C(c1ccccc1)c1ccccc1` (configuration not stated), -8.58% (inactive); as for `O=C(O)c1cccnc1Nc1cccc(C(F)(F)F)c1`, -8.61% (inactive). Turning to `COc1ccccc1N1CCN(CCN(C(=O)C2CCCCC2)c2ccccn2)CC1`, the “activity change” value is -16.3% (inactive). On to `O=Nc1c(-c2c(O)[nH]c3cc(Br)ccc23)[nH]c2ccccc12`, for which the Potency is 0.92 µM (active). With `Cc1cccc(C#Cc2ccccc2)n1`, the Potency was 8.2 µM (active). For `C[C@H](Cc1ccc(O)c(O)c1)[C@@H](C)Cc1ccc(O)c(O)c1`, the “activity change” value is -9.15% (inactive).

In the case of `Nc1ccn([C@@H]2O[C@H](CO)[C@@H](O)C2O)c(=O)n1` (some centres not stated), the “activity change” value was -2.2% (inactive). On the same count and under the same terms, next, `O=c1ccc2ccc(O)c(O)c2o1`: -6.83% (inactive); `NCCCCNCCCN`: -4.72% (inactive). For the compound `O=c1c(O)c(-c2cc(O)c(O)c(O)c2)oc2cc(O)cc(O)c12`, the “activity change” value is -9.12% (inactive).

For `O=c1cc(N2CCOCC2)oc2c(-c3ccccc3)cccc12`, the “activity change” value is 7.76% (inactive).
